± gives the standard deviation.

This experiment relates to MILI (PIWIL2) piRISC loaded with L1MC piRNA (26 nt). As to the kind of experiment: pre-steady-state target cleavage rate (min^-1); guide: L1MC piRNA 5'p-UAACUAAAUACUAUGCAAGCUGUAGG; MIWI and MILI are mouse PIWI proteins and EfPiwi is from a freshwater sponge; tags in brackets are library labels; higher = faster piRNA-guided slicing of the target. The settings on record: auxiliary factor: none (no GTSF1). In outline: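 Sequencing of uncleaved targets, normalised to depth and to weakly complementary targets, was the readout of this Cleave-'n-Seq assay. A transcribed, DNA-blocked target RNA library (0.1 nM) was mixed with 1 nM active affinity-purified piRISC carrying one synthetic guide, with or without 500 nM GTSF1 partner protein, in HEPES–potassium acetate buffer at 33 °C for 0–8 or 0–960 min. Three trials were pooled, k3 was capped at 0.0001 min^-1, and a burst-and-steady-state fit gave the pre-steady-state cleavage rate.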
In the case of UCCUGGAUGUCGUUGCAUAGUUAUUAGUUA, the “pre-steady-state target cleavage rate” value was 0.00364 ± 0.0031.

Turning to UCCUGGAUGUCGAACGUAAGUAUUUAUUUA, the “pre-steady-state target cleavage rate” value is below 0.0001.

UCCUGGAUCAGCAACCAUAGUAUUUACAAA: the “pre-steady-state target cleavage rate” value was below 0.0001.

UCCUGGAUGUCGAACCAUUAGUAUUUAGUUA: the “pre-steady-state target cleavage rate” value is below 0.0001.

For the sequence UCCUGGAUGUCGUUGCAUAGUUUUAAGUUA, the “pre-steady-state target cleavage rate” value is 0.0042 ± 0.0022.

Regarding “UCCUGGAACAGCUUGCAAUCAUAAAUCAAA [g14:g23:cont:t1A]”, the “pre-steady-state target cleavage rate” value is below 0.0001.

The values are drawn from the supplement of paper PMC10338343.
